The list is not random: actives were taken first. Their share in the collection is about 0.54%.
TcdB GH inh – TcdB glycohydrolase inhibitors, primary screen, biochemical, single point, plate reader; TcdB glycohydrolase enzymatic assay; inhibition, % at 9.99 µM; 350,000 compounds, 0.24% hits; AID 652162, 2013; in the data active = inhibition above about 10%
Target sequence (P18177 whole entry, looked up): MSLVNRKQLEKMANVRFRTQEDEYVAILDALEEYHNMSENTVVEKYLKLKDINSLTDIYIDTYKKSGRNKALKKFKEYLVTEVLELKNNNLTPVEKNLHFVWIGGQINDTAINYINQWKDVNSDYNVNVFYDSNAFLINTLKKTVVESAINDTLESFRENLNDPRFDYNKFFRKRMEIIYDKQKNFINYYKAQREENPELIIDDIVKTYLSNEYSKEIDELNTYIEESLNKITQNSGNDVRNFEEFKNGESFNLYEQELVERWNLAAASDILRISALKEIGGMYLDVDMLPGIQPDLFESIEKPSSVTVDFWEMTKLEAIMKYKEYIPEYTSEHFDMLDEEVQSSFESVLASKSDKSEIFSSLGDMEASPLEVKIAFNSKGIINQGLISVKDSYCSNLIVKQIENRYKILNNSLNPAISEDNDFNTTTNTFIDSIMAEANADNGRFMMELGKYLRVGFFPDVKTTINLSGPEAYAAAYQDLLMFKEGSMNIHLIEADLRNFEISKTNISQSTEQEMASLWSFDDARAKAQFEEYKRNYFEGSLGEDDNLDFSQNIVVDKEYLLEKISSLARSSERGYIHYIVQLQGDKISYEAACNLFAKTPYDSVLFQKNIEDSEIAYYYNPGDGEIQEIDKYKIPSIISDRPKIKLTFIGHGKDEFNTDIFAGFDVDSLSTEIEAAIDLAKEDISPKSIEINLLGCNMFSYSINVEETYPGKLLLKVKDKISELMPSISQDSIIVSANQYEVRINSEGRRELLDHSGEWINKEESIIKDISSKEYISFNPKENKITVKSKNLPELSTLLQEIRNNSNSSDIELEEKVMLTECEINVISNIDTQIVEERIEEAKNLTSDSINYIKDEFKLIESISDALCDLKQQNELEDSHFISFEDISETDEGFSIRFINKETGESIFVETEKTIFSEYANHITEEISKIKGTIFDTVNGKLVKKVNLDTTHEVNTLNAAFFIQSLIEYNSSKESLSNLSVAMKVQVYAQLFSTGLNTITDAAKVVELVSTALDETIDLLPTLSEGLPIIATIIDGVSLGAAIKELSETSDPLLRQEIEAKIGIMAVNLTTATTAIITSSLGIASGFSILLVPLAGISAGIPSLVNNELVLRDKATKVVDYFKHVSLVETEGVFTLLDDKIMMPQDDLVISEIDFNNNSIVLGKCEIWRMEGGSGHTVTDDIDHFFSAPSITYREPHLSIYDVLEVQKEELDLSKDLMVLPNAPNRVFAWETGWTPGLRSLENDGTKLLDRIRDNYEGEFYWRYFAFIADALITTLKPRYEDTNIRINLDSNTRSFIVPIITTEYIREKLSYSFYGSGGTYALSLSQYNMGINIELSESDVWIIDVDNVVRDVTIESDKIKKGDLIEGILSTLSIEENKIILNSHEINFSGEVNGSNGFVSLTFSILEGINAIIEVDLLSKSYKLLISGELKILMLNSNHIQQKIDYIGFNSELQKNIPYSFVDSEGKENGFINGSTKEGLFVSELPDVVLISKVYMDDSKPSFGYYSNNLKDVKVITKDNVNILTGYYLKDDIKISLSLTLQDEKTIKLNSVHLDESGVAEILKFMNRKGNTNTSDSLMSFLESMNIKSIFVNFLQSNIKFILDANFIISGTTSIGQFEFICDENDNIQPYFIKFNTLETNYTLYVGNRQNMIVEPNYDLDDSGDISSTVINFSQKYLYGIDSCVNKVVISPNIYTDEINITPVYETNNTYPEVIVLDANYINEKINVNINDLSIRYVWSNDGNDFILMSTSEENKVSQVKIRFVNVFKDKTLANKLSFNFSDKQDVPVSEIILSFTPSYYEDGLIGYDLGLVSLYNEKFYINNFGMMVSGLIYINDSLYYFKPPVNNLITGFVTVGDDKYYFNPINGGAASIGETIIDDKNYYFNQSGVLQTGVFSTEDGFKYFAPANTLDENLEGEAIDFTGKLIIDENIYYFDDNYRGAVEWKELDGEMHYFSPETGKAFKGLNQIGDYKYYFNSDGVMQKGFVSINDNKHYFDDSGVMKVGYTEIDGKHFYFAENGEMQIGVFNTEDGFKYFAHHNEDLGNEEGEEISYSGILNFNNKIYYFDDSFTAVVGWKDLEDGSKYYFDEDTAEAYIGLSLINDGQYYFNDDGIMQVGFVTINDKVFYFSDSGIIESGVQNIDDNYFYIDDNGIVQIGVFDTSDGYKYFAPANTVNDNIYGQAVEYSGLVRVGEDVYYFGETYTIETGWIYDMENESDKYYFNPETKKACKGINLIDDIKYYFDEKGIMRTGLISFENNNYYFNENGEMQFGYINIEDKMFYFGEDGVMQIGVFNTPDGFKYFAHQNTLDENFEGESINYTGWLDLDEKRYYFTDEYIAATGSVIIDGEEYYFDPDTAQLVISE
Vc quorum ag – inducers of Vibrio cholerae quorum light production without autoinducers, primary screen, BH1578 luxS cqsA deficient, single point | V. cholerae BH1578 lux reporter, luminescence, 6 h | activation, % at 18.7 µM | 350,000 compounds, 0.16% hits; in the data active = activation mostly above about 9.7%, no sharp cut-off
BioA inh – M. tuberculosis BioA enzyme inhibitors, primary screen, biochemical, plate reader, single point, HTS; purified M. tuberculosis BioA enzyme; inhibition, % at 9.99 µM; 360,000 compounds, 0.096% hits; 7,8-diaminopelargonic acid synthase BioA (Mycobacterium tuberculosis); in the data active = inhibition above about 40%
FadD28 FP inh – inhibitors of FadD28 bisubstrate probe binding, primary screen, biochemical, fluorescence polarization, single point; Mycobacterium tuberculosis FadD28 fatty-acid-AMP ligase; inhibition, % at 12.5 µM; 360,000 compounds, 0.22% hits; AID 588549, 2011; in the data active = inhibition above about 8.5%, passing the limit was not always enough
An asterisk follows results filed as active.

Results for C[C@@H]1CCCCO[C@@H](CN(C)S(C)(=O)=O)[C@@H](C)CN([C@@H](C)CO)C(=O)c2cc(NC(=O)CCCN(C)C)ccc2O1 ?
TcdB GH inh: -0.6; BioA inh: -1.6

How did Cc1ccc(S(=O)(=O)NNC(=O)c2cccnc2)cc1 do in these assays?
TcdB GH inh: -2.4; Vc quorum ag: -0.3; BioA inh: 7.8; FadD28 FP inh: -0.7

Results for COc1ccc2nc(SCC(=O)O)nc(C)c2c1 ?
Vc quorum ag: 15.4*; BioA inh: 0.2; FadD28 FP inh: -2.3

What do the screens show for `COc1ccc(C=C2NC(=S)NC2=O)cc1`?
TcdB GH inh: 0.5; Vc quorum ag: inactive; BioA inh: 0.2; FadD28 FP inh: -1.8

What do the screens show for `CCOC(=O)[C@@H]1[C@H]2COc3ccc(Br)cc3[C@H]2N2C(=O)N(c3ccc(F)cc3)C(=O)[C@]12C`?
TcdB GH inh: 0.8; Vc quorum ag: inactive; BioA inh: -1.6; FadD28 FP inh: -1.4

Results for COc1cc(C(=O)Nc2c(C(=O)O)[nH]c3ccccc23)cc(OC)c1OC ?
TcdB GH inh: 0.9; Vc quorum ag: -1.4; BioA inh: 0.4; FadD28 FP inh: -0.2

How did O=C(O)c1[nH]c2ccccc2c1C(c1cc(Br)ccc1O)c1c(C(=O)O)[nH]c2ccccc12 do in these assays?
TcdB GH inh: 0.8; Vc quorum ag: -0.2; BioA inh: 1.2; FadD28 FP inh: 35.3*

How did C[C@H](CO)N1C[C@H](C)[C@H](CN(C)C(=O)Nc2ccc3c(c2)OCO3)Oc2ncc(-c3cncnc3)cc2C1=O do in these assays?
TcdB GH inh: -0.9; BioA inh: -0.1

Results for O=C(O)Cn1cc(C(=O)c2ccco2)c2ccccc21 ?
Vc quorum ag: -3.1; BioA inh: 3.3; FadD28 FP inh: -3.2

Results for COc1cccc(S(=O)(=O)N[C@H]2CC[C@@H](CCn3cc(-c4ccc(F)cc4)nn3)O[C@H]2CO)c1 ?
TcdB GH inh: 0.0; BioA inh: 1.6

What do the screens show for `O=C(CSc1cccc2cccnc12)N/N=C/c1ccc(F)cc1`?
TcdB GH inh: 11.1*; Vc quorum ag: inactive; FadD28 FP inh: -2.0

Results for CC(=O)N(CC1CCC1)C[C@H]1N[C@H](CO)[C@@H]1c1ccc(C2=CCCC2)cc1 ?
BioA inh: -0.9

Results for COc1cccc2c1C(=O)c1c(O)c3c(c(O)c1C2=O)C[C@@](O)(C(C)=O)C[C@@H]3O[C@H]1C[C@H](N)[C@H](O)[C@H](C)O1 ?
TcdB GH inh: -19.5; Vc quorum ag: -0.5; BioA inh: -57.0; FadD28 FP inh: 67.8*

How did COc1cccc(C=O)c1OCCN1C(=O)c2ccccc2C1=O do in these assays?
TcdB GH inh: -4.8; Vc quorum ag: inactive; BioA inh: 65.2*; FadD28 FP inh: -0.8

How did COc1ccccc1C(=O)Nc1ccc2c(c1)OC[C@@H](C)N(C(C)=O)C[C@H](C)[C@@H](OC)CN(C)C2=O do in these assays?
BioA inh: -2.6

What do the screens show for `COc1ccc(NC(=O)N(C)C[C@@H]2Oc3c(NS(=O)(=O)c4ccc(Cl)cc4)cccc3C(=O)N([C@@H](C)CO)C[C@H]2C)cc1`?
TcdB GH inh: -0.7; BioA inh: 0.8

What do the screens show for `COc1cc2[nH]c(=S)nc(NCCC(C)C)c2cc1OC`?
TcdB GH inh: 10.0*; Vc quorum ag: -0.2; FadD28 FP inh: -0.3

Results for O=C(CN1CCOCC1)N[C@@H]1CC[C@@H](CCNC(=O)Nc2cc(F)ccc2F)O[C@H]1CO ?
TcdB GH inh: -0.7; BioA inh: -2.9

What do the screens show for `Cc1cnc(C(=O)OCC(=O)Nc2ccc(OCc3ccccc3)cc2)cn1`?
TcdB GH inh: 12.6*; Vc quorum ag: inactive; BioA inh: -3.3; FadD28 FP inh: -3.0

What do the screens show for `Cc1ccc(CNC(=O)Nc2cccc(C)c2)cc1`?
TcdB GH inh: 10.7*; Vc quorum ag: -0.2; FadD28 FP inh: -2.4

Results for CC(C)NC(=O)N(C)C[C@@H]1OCCCC[C@@H](C)Oc2ccc(NC(=O)Nc3ccccc3)cc2C(=O)N([C@@H](C)CO)C[C@H]1C ?
TcdB GH inh: 0.6; BioA inh: 4.2

How did COc1ccc(Cn2c(O)c(/C=N/NC(=O)c3cccnc3)c3ccccc3c2=O)cc1 do in these assays?
TcdB GH inh: 1.7; FadD28 FP inh: 13.8*

Results for O=C(Cc1cccnc1)N1CC(=O)N2[C@H](C1)[C@@H](c1ccc(C#CC3CCCC3)cc1)[C@@H]2CO ?
TcdB GH inh: -0.9

Screens from PubChem.
